From PubChem BioAssay AID777 (Sanford-Burnham Center for Chemical Genomics, 2007) come the findings set out here.

Structures are written as SMILES. About 19,000 (20%) of roughly 96,000 compounds were called active. The list is a sample of the results. Unmarked numbers belong to inactive results.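 Rule for the calls: active = blocking of liver enzyme CYP2C9 beyond about 50% at 5 µM (limit read from the data); inactive = the rest.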

In the test the target is Cytochrome P450 2C9 (Homo sapiens) (UniProt P11712). The test is described as follows: blockers of cytochrome P450 2C9 activity – biochemical, luminescence, ADME assay, primary screen (AID 777). The settings on record: CYP2C9 Supersomes, luciferin-H conversion, at 5 µM, active compounds read high.
Cytochrome P450 2C9 (Homo sapiens), sequence (P11712 whole entry, looked up): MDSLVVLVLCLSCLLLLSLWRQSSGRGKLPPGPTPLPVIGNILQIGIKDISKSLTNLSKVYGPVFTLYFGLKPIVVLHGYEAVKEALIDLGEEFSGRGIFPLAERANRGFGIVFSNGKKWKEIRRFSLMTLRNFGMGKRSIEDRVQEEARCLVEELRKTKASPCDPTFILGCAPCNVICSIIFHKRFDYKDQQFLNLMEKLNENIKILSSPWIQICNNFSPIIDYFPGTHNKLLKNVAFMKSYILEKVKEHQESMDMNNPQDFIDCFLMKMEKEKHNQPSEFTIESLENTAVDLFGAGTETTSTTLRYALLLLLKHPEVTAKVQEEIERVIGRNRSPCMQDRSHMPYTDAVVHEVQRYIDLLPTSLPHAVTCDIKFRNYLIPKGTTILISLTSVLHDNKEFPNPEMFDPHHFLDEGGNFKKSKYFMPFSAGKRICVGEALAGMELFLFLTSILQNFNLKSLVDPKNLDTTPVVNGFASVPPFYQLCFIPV
Usually inhibition stands for the change of the read-out against control, counted positive when it falls. Take `Cc1ccc(-c2csc(-c3c[nH]c4ccccc34)n2)cc1`: the inhibition was 9.8%.

As to `Cc1cc(C)c(S(=O)(=O)c2ccccc2)c(OC(=O)c2c(F)cccc2Cl)n1`, the inhibition was 32.9%.

Take `CCOC(=O)c1c(NC(=O)CCC(=O)NCc2ccco2)sc2c1CCCC2`: the inhibition is 41.9%.

Consider `Cc1ccc(NC(=O)CCN2CCc3ccccc3C2)cc1`, for which the inhibition is 11.4%.

For `COc1ccc(NC(=O)c2c(C)oc3c2CCCC3)cc1`, the inhibition is 15.4%.

As for `OC1CN=C2Sc3ccccc3N2C1` (stereo not given), the inhibition was -6.8%.

With `c1cnn(-c2cc(N3CCOCC3)ncn2)c1`, the inhibition was -3.4%.

With `CCOc1c2ccc(C(=O)NCc3ccc(OC(F)(F)F)cc3)cc2nn1C`, the inhibition was 19%.

Consider `O=C(Nc1ccc(Sc2ccc(Br)cc2)cc1)c1ccco1`, for which the inhibition is 3.3%.

`Cc1cc(C)cc(NC(=O)C2CCN(c3nc(C)cc(C)n3)CC2)c1`: the inhibition was 15.4%.

For `Cn1c(C(=O)NCCCN2CCCCC2)cc2sccc21`, the inhibition is 6.6%.

Take `CCOC(=O)Nc1ccc(S(=O)(=O)N(C)C(C)C)cc1`: the inhibition was 32%.

As to `CCOc1ccccc1Nc1nnc(SCC(=O)Nc2cc(C)on2)s1`, the inhibition is 7.4%.

Regarding `CN1CCN(Cc2c(O)ccc3c2oc(=O)c2ccccc23)CC1`, the inhibition is -22.3%.

As to `CCNC(=S)NNC(=O)Cc1ccccc1`, the inhibition is 1.3%.

On to `O=C(c1ccccc1)C(Cn1cncn1)C(Sc1ccccc1)c1ccccc1` (stereo not given), for which the inhibition was 98.5% (active).

Take `O=C(CSc1ncn[nH]1)Nc1ccnc2ccccc12`: the inhibition was 35.2%.

On to `O=C(Nc1ccc2oc(-c3ccc4ccccc4c3)nc2c1)c1cccs1`, for which the inhibition is 27.5%.

Consider `CCn1c(SCC(=O)NCC2CCCO2)nc2cc(S(=O)(=O)N3CCCCC3)ccc21` (stereo not given), for which the inhibition was 50.2% (active).

Regarding `Cc1nc(C)c(C(=O)N(c2ccc(C)c(C)c2)C(C(=O)NCc2ccco2)c2ccccc2)s1` (stereo not given), the inhibition is 46.6%.

Consider `CCn1nc(NC(=O)c2ccco2)c2cc3ccc(C)cc3nc21`, for which the inhibition was 19.8%.

Consider `COc1ccc(C(=O)N2CCC(C(=O)Nc3cccc(C)c3)CC2)cc1OC`, for which the inhibition is 8.3%.

Consider `COc1ccccc1NC(=O)CC(NCCN(C)C)C(=O)O` (stereo not given), for which the inhibition is -1.4%.

For `O=S(=O)(N1CCOCC1)N1CCN(c2ccccc2F)CC1`, the inhibition was 17.2%.

As to `CC(=O)Nc1nc(C)c(Cc2ccccc2)c(=O)[nH]1`, the inhibition is -0.9%.

In the case of `COc1ccc(OCC(=O)OCC(=O)Nc2ccc(S(=O)(=O)N3CCCCC3)cc2)cc1`, the inhibition is 63.1% (active).

On to `CC(C)c1ccc(C(=O)NCCCc2ccccc2)cc1`, for which the inhibition was 37.2%.

`COc1ccccc1CNC(=O)c1ccc(SC)cc1OC`: the inhibition is -50.7%.

`CS(=O)(=O)N1CCN(C(=O)c2cc3ccccc3oc2=O)CC1`: the inhibition was -3.6%.

On to `COC(=O)COc1ccc2oc(=O)cc(C)c2c1`, for which the inhibition was -9.3%.

As for `CSc1ccc(-c2c(C#N)c(N)nc3c2c(C)nn3-c2ccccc2)cc1`, the inhibition is 17.3%.

As for `CN(C)c1ccc(-n2cccc2/C=C2/SC(=Nc3ccc(F)cc3)NC2=O)cc1`, the inhibition is 5.1%.

For the compound `COC(=O)c1ccccc1NC(=O)c1cncc(Br)c1`, the inhibition was -3.1%.

Regarding `Cc1ccc(C)c(NC(=O)CSc2nnc(Cc3cccn3C)n2-c2ccc(F)cc2)c1`, the inhibition was 19.9%.

For the compound `COc1cc(C(=S)N2CCOCC2)cc(OC)c1OC(=O)c1cc([N+](=O)[O-])c(C)c([N+](=O)[O-])c1`, the inhibition is 5.7%.

For the compound `CCOC(=O)NNC(=O)c1ccc(Cl)cc1`, the inhibition is 1.4%.

As to `COC(=O)c1sc(=S)n(-c2ccccc2)c1N`, the inhibition was 3.7%.

`Cc1n[nH]c(=S)n1/N=C/c1ccc(Br)o1`: the inhibition is 4.5%.

Consider `COc1cc(-c2noc(C3CCCN(S(=O)(=O)c4cccc(Cl)c4)C3)n2)cc(OC)c1OC` (stereo not given), for which the inhibition is 85.3% (active).

For the compound `CC1(C)CC(=O)C(C=NCc2cccnc2)=C(O)C1`, the inhibition was -14.4%.

As to `Nc1cc(=O)nc(SCc2ccccc2)n1Cc1ccco1`, the inhibition is 7.5%.

Regarding `Cc1ccc(CCn2c3c(c4ccccc42)CN(C)CC3)cn1`, the inhibition was -27.5%.

On to `CCN1CC=C2C(C#N)=C(N)C(C#N)(C#N)[C@H](c3ccoc3)[C@H]2C1`, for which the inhibition was -2.3%.

For `Cn1cccc1C1(C(F)(F)F)NCCNC1=O` (stereo not given), the inhibition is 72% (active).

In the case of `Cc1ccc(C(=O)Nc2nnc(-c3ccncc3)s2)o1`, the inhibition is 93.1% (active).

In the case of `Cc1ccc(C(C(=O)NCc2ccco2)N(CC2CCCO2)C(=O)Cn2nnc3ccccc32)cc1` (stereo not given), the inhibition was 14.4%.

As for `Cn1c(=NC(=O)CSCC(=O)N2CCOCC2)sc2ccccc21`, the inhibition was -13.1%.

Regarding `O=C(CSc1nnc(-c2ccoc2)o1)N1CCOCC1`, the inhibition was -12.9%.

With `C[C@@H](Nc1nc(-c2ccccc2)nc2c1oc1ccccc12)C(=O)O`, the inhibition was 11.2%.

For `COC(=O)Nc1ccc(S(=O)(=O)N2CCN(CCN3C(=O)C4C5C=CC(C5)C4C3=O)CC2)cc1` (stereo not given), the inhibition is 19.6%.

Consider `O=c1oc2cc(O)ccc2cc1-c1ccc(F)cc1`, for which the inhibition was 27.8%.

Consider `COC(=O)Cn1c2ccc(C)cc2c2nc(C)sc21`, for which the inhibition is 22.4%.

For `CCOC(=O)CN(C)Cc1c[nH]c2ccccc12`, the inhibition is 1.3%.

For the compound `C=CCC(NCc1ccco1)c1ccc(OC)cc1` (stereo not given), the inhibition was -14.6%.

For the compound `CCOc1ccccc1N=C1NC(=O)CS1`, the inhibition was -11.8%.

As to `COc1cccc(OC)c1OCCN1CCN(C(=O)c2ccco2)CC1`, the inhibition is -24.9%.

In the case of `O=C(NC1(C(F)(F)F)NC(=O)N(Cc2cccnc2)C1=O)c1ccccc1Cl` (stereo not given), the inhibition was 2.6%.

As to `CC(C)NC(=O)CCCn1c(=S)[nH]c2cc3c(cc2c1=O)OCO3`, the inhibition is 12.3%.

Regarding `Cc1ccc(C)c(N2CCN(C(=O)CCCCn3c(=O)[nH]c4ccccc4c3=O)CC2)c1`, the inhibition was 61.9% (active).

As for `Cc1ccc(-c2csc(NC(=O)Cc3cccs3)n2)cc1C`, the inhibition is 26.9%.

In the case of `COc1ccccc1NC(=O)C1=C(C)NC2=C(C(=O)CCC2)C1c1ccc(C)o1` (stereo not given), the inhibition was 10.7%.

`CC1Oc2ccccc2N(Cc2cccnc2)C1=O` (stereo not given): the inhibition is 14%.

With `Cc1ccc2[nH]c3c(c2c1)CN(C(=O)CN1CCN(c2ccccc2)CC1)CC3`, the inhibition was 30.7%.

As for `CCOc1cc2[nH]c(=S)n(Cc3ccc(C(=O)NCCOC)cc3)c(=O)c2cc1OCC`, the inhibition is -7.8%.

In the case of `CC(C)Oc1ccc(C(=O)NC(C)(C)CO)cc1`, the inhibition is 15%.

With `Cc1onc(-c2ccccc2)c1C(=O)Nc1ccccc1C#N`, the inhibition is 62.8% (active).

With `CCn1nc(C(=O)OCC(=O)N2c3ccccc3CC2C)c2ccccc2c1=O` (stereo not given), the inhibition is 80.7% (active).

Consider `O=C(CSc1nc2ccccc2[nH]1)c1cccs1`, for which the inhibition is 29.8%.

For the compound `CC(=O)Oc1cc2c(C(=O)NCCN3CCOCC3)c(C)oc2c2ccccc12`, the inhibition is 24.6%.

Consider `CCOc1cc(S(=O)(=O)NC2CC(C)(C)NC(C)(C)C2)ccc1F`, for which the inhibition is -1.2%.

Turning to `O=C(O)c1ccc(F)c(S(=O)(=O)Nc2ccccc2)c1`, the inhibition is 17%.

As to `Cn1nnnc1SCc1cc(=O)[nH]c2ccccc12`, the inhibition was 14.5%.

On to `Cc1ccc(NC(=O)N2CCC(c3nc4c(nnn4Cc4c(F)cccc4Cl)c(=O)[nH]3)CC2)cc1`, for which the inhibition was 87.7% (active).

On to `Cc1cccc2nc(CNc3ccc(F)cc3)cn12`, for which the inhibition is 38.8%.

`COc1ccc(S(=O)(=O)Nc2ccc(F)cc2)c(C)c1C`: the inhibition was 66.9% (active).

Take `CC1CCN(C(NC(=O)c2ccco2)C(=O)c2ccccc2)CC1` (stereo not given): the inhibition is 71.6% (active).

Consider `CCOCCOC(=O)C1=C(C)N(C)C(=O)NC1c1ccccc1F` (stereo not given), for which the inhibition was -10.9%.

`CCn1nnc(NC(=O)c2c(OC)cccc2OC)n1`: the inhibition was -11.4%.

As to `Cc1cccc(NC(=O)CSc2nnc(CCCCCNC(=O)OC(C)(C)C)o2)c1C`, the inhibition was 67.6% (active).

In the case of `CCC1C(C#N)=C(SC)NC2=C1C(=O)CC(C)(C)C2` (stereo not given), the inhibition is 19%.

Turning to `Cc1ccc(S(=O)(=O)C(C#N)c2nc3ccccc3nc2N2CCCC2)cc1C` (stereo not given), the inhibition is 93.4% (active).

On to `CCCCn1c(CCCNC(=O)CC)nc2ccccc21`, for which the inhibition is -16.5%.

Take `O=C1CCCC(O)=C1C=NCCc1ccccc1`: the inhibition was 6.6%.

In the case of `Cc1cccc(C)c1NC1=NC(=S)N(c2ccc(N(C)C)cc2)C1(C)C`, the inhibition was -27.7%.

With `COC(=O)c1ccccc1Sc1c(/C=N/OCc2ccc(Cl)cc2)c(C(F)(F)F)nn1C`, the inhibition was 89.6% (active).

As to `CCOc1ccccc1C1CC(c2ccccc2)Nc2nc(N)nn21` (stereo not given), the inhibition is 12.8%.

For the compound `COc1ccc(CCNS(=O)(=O)c2ccc(C(=O)NCc3ccco3)cc2)cc1OC`, the inhibition is 71.8% (active).

For `O=C(Nc1ccc(-n2ccnc2P(=O)(O)c2ccccc2)cc1)c1ccccc1Br`, the inhibition was 95.5% (active).

Take `COC(=O)Nc1sc2nc(C)cc(C)c2c1-n1cccc1`: the inhibition is 55.1% (active).

With `CCCNC(=S)NC1CC2CCCC(C1)N2CC(C)C` (stereo not given), the inhibition is -4.2%.

For the compound `Cc1cc(/C=C2/SC(=O)N(CC(=O)OC(C)C)C2=O)c(C)n1C`, the inhibition is 5.9%.

With `CC1CCCN(C(=O)Cn2c(=O)oc3ccccc32)C1` (stereo not given), the inhibition was 7.8%.

As to `CCS(=O)(=O)c1ccc2oc(SCC(=O)N3c4ccccc4CC3C)nc2c1` (stereo not given), the inhibition is 46.1%.

Turning to `Cc1cc(C)cc(NC(=O)c2cccc(NC(=O)C3C4CC5OC(=O)C3C5C4)c2)c1` (stereo not given), the inhibition is -1.1%.

`CCOC(=O)c1cc2sccc2n1Cc1ccc(C#N)cc1`: the inhibition was 96.7% (active).

For `CC(=O)NC(C)(C)C1CC=C(C)/C(=N\O)C1` (stereo not given), the inhibition was -8.6%.

`Cc1nc(SCC(=O)N2CCc3ccccc3C2)c2c(C)c(C)sc2n1`: the inhibition is 55.9% (active).

With `O=C(Cc1ccc(-n2c(=O)c3sccc3n(Cc3ccc(F)cc3)c2=O)cc1)NCc1ccco1`, the inhibition was 69.5% (active).

`O=C(Nc1nnc(CCOCCOCCc2nnc(NC(=O)c3ccco3)s2)s1)c1ccco1`: the inhibition is 19.4%.

With `Cc1ccc(NC(=O)NCC(c2cccnc2)N2CCOCC2)cc1` (stereo not given), the inhibition was 2.5%.
